In PubChem BioAssay (NCI):
Several values for one entry are separate records, joined by “and”; a condition that tells them apart may be missing. Identical values can stand only once. The panel holds about 79,000 compounds, 15% with a hit somewhere; the sample as a whole holds those more often. More than one record can exist for a structure, and the calls need not agree. Activity calls are given as the source filed them. No stated cut-off is given here; in the data, active means growth inhibition above about 70%; inactive means the rest.

Columns and labels:
[1] = NCI Yeast Anticancer Drug Screen. Data for the rad50 strain (AID 155);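 further: 0% = growth of vehicle-only cultures of the same strain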; details: S. cerevisiae rad50 strain growth inhibition, stronger effect = higher value
Procedure, shortened: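 Inhibition values express reduced yeast growth in compound-treated cultures relative to vehicle-treated controls.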

[2] = NCI Yeast Anticancer Drug Screen. Data for the mec2-1 strain (AID 157); details: S. cerevisiae mec2-1 strain, stronger effect = higher value
Procedure, shortened: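 Using mec2-1 yeast: add compound, measure growth, express inhibition versus vehicle-treated cultures.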

[3] = NCI Yeast Anticancer Drug Screen. Data for the sgs1 mgt1 strain (AID 161);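 further: 0% = growth of cultures given vehicle only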; details: S. cerevisiae sgs1 mgt1 strain, stronger effect = higher value
Procedure, shortened: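 Percent growth inhibition was derived by comparing compound-exposed mutant yeast with vehicle-exposed cultures. The strain carries alterations in DNA damage repair.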

[4] = NCI Yeast Anticancer Drug Screen. Data for the cln2 rad14 strain (AID 165);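 further: 0% = growth equal to vehicle treated cultures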; details: S. cerevisiae cln2 rad14 strain, stronger effect = higher value
Procedure, shortened: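 Yeast strain cln2 rad14, bearing defects in cell cycle control and DNA repair, serves as the test system; values reflect growth inhibition compared with vehicle.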

[5] = NCI Yeast Anticancer Drug Screen. Data for the bub3 strain (AID 167); details: S. cerevisiae bub3 mutant strain, stronger effect = higher value
Procedure, shortened: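 Steps: expose the mutant yeast strain to compound; grow alongside vehicle-treated cultures; measure growth; express inhibition against the vehicle cultures.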

[6] = NCI Yeast Anticancer Drug Screen. Data for the mlh1 rad18 strain (AID 175); details: S. cerevisiae mlh1 rad18 strain growth inhibition, stronger effect = higher value
Procedure, shortened: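 Steps: expose repair-defective yeast to compound; measure growth; express inhibition against vehicle-treated controls.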

[7] = at 5.0 µM (retest, dose inferred, filed as 0.5)
[8] = at 50.0 µM (retest, dose inferred, filed as 5.0)

SMILES | growth inhibition [1, 7] | growth inhibition [1, 8] | growth inhibition ([1]; at 50.0 µM) | growth inhibition [2, 7] | growth inhibition [2, 8] | growth inhibition ([2]; at 50.0 µM) | growth inhibition [3, 7] | growth inhibition [3, 8] | growth inhibition ([3]; at 50.0 µM) | growth inhibition [4, 7] | growth inhibition [4, 8] | growth inhibition ([4]; at 50.0 µM) | growth inhibition [5, 7] | growth inhibition [5, 8] | growth inhibition ([5]; at 50.0 µM) | growth inhibition [6, 7] | growth inhibition [6, 8] | growth inhibition ([6]; at 50.0 µM)
C=CCN1C(=O)NC(=O)/C(=C/c2c3ccccc3cc3ccccc23)C1=O | 58% (inactive) | 98% (active) | 69.2% (inactive) | 85% (active) | 98% (active) | 47.7% (inactive) | 66% (inactive) | 99% (active) | 82.2% (active) | 48% (inactive) | 98% (active) | -22.6% (inactive) | 83% (active) | 96% (active) | 88% (active) | 79% (active) | 99% (active) | 85% (active)
COC(=O)C1=C(C)NC(=S)NC1c1ccc(N(CCCl)CCCl)cc1Cl (configuration not stated) | 10% (inactive) | 94% (active) | 51.1% (inactive) | -28% (inactive) | 96% (active) | 86.7% (active) | 1% (inactive) | 95% (active) | 86.2% (active) | -8% (inactive) | 92% (active) | 61.9% (inactive) | 81% (active) | 97% (active) | 96.5% (active) | 13% (inactive) | 94% (active) | 91.3% (active)
NC(Cc1c[nH]c2ccccc12)P(=O)(O)O (configuration not stated) | -1% (inactive) | 37% (inactive) | 38.1% (inactive) | 0% (inactive) | 87% (active) | 13.4% (inactive) | 3% (inactive) | 29% (inactive) | -7.75% (inactive) | 1% (inactive) | 96% (active) | 22.9% (inactive) | -9% (inactive) | 98% (active) | -0.8% (inactive) | -9% (inactive) | 47% (inactive) | 26% (inactive)
[Br][Sn]([CH]1CCCCC1)([CH]1CCCCC1)[CH]1CCCCC1 | 98% (active) | 99% (active) | 98.6% (active) | 100% (active) | 100% (active) | 99.1% (active) | 99% (active) | 99% (active) | 98.5% (active) | 57% (inactive) | 98% (active) | 98.5% (active) | 23% (inactive) | 99% (active) | 98.5% (active) | 99% (active) | 99% (active) | 98.8% (active)
O=c1oc2ccccc2c(O)c1C1c2c(c3ccccc3oc2=O)Oc2c1c(=O)oc1ccccc21 | 9% (inactive) | 96% (active) | 85% (active) | 2% (inactive) | 97% (active) | 91.2% (active) | 2% (inactive) | 97% (active) | 88.5% (active) | 12% (inactive) | 97% (active) | 87.3% (active) | 9% (inactive) | 97% (active) | 84.9% (active) | 10% (inactive) | 97% (active) | 92% (active)
CC(C)c1c(O)c(O)c2c(c1O)C(=O)C(O)=C1C(C)(C)CCC[C@@]12C | 48% (inactive) | 95% (active) | 86.8% (active) | 72% (active) | 96% (active) | 88.8% (active) | 79% (active) | 95% (active) | 88.6% (active) | 64% (inactive) | 96% (active) | 85.8% (active) | 84% (active) | 95% (active) | 84.9% (active) | 86% (active) | 89% (active) | 80.4% (active)
ClCCN(CCCl)CCN1c2ccccc2Sc2ccc(Cl)cc21 | 0% (inactive) | 69% (inactive) | 99% (active) | 1% (inactive) | 75% (active) | 96.2% (active) | 0% (inactive) | 97% (active) | 99.5% (active) | -1% (inactive) | 49% (inactive) | 98.5% (active) | -2% (inactive) | 80% (active) | 97.1% (active) | 3% (inactive) | 95% (active) | 98.9% (active)
NN1CCCC1C(=O)O (configuration not stated) | -1% (inactive) | 2% (inactive) | 23.1% (inactive) | -2% (inactive) | -1% (inactive) | 53.1% (inactive) | 0% (inactive) | 0% (inactive) | 28.2% (inactive) | 3% (inactive) | -2% (inactive) | 76.2% (active) | 4% (inactive) | -2% (inactive) | 99.3% (active) | -1% (inactive) | 2% (inactive) | 65.6% (inactive)
ClC1=C(Cl)C2(Cl)C3CC4OC4C=CC3C1(Cl)C2(Cl)Cl (configuration not stated) | 7% (inactive) and 4% (inactive) | 93% (active) and 96% (active) | 96.3% (active) and 39.2% (inactive) | 12% (inactive) and 5% (inactive) | 97% (active) and 98% (active) | 97.3% (active) and 39% (inactive) | 10% (inactive) and 3% (inactive) | 96% (active) and 98% (active) | 96.8% (active) and 73.6% (active) | 0% (inactive) | 96% (active) | 95.3% (active) and 47.4% (inactive) | 2% (inactive) and 5% (inactive) | 96% (active) and 97% (active) | 97.1% (active) and 26.6% (inactive) | 8% (inactive) and 2% (inactive) | 96% (active) | 95.3% (active) and 60.9% (inactive)
